Experimental data reported in PubChem BioAssay (NCI).
Compounds without any hit were thinned out: in the full panel of roughly 83,000, 20% have a hit.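 Assay: single dose, 48 h. Readout: percent growth (0 = no net growth; negative = cell death). Active: <10.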 A number with no mark means an inactive call. Active and inactive are the calls of the source.

Assays:
Assay in all cases: NCI-60 one-dose screen, 48 h (100 = growth as untreated, 0 = no growth, -100 = all killed)
Details in all cases: 10 µM unless noted
BT-549 breast = tested on: BT-549 breast
MDA-MB-435 melanoma = tested on: MDA-MB-435 melanoma
SW-620 colon = tested on: SW-620 colon
MCF7 breast = tested on: MCF7 breast
HCT-116 colon = tested on: HCT-116 colon
HCC-2998 colon = tested on: HCC-2998 colon
KM12 colon = tested on: KM12 colon

SMILES	growth (BT-549 breast)	growth (MDA-MB-435 melanoma)	growth (SW-620 colon)	growth (MCF7 breast)	growth (HCT-116 colon)	growth (HCC-2998 colon)	growth (KM12 colon)
CCOC(=O)c1ccc2n1CCCc1cnc(NC(C)=O)nc1-2	104%	102%	106%	101%	107%	122%	109%
CC(C)(C)OC(=O)N1C/C(=C\c2ccccc2)C(=O)/C(=C/c2ccccc2)C1	91.5%	102%	93.7%	78.1%		103%	108%
CN1CCN(Cc2ccc(NC(=O)c3ccc(C#Cc4c(N)ncc5ccc(F)cc45)cc3)cc2C(F)(F)F)CC1	27.7%	-92% (active)	-52.5% (active)	-77.3% (active)	-95.4% (active)	-82.9% (active)	-75.5% (active)
CC(=O)Nc1ccc(C(=O)/C=C/c2ccc(N(C)C)cc2)cc1	101%	98.1%	110%	78.3%		102%	97.7%
C=C1CCC2C3(C)COC(c4ccccc4)OC3CCC2(C)C1C/C=C1/C(=O)OCC1O (stereo not given)	56.5%	72.8%			38.6%	94.1%	
